The record followed here is PubChem BioAssay (Tox21).

Assay [1] can be described thus: qHTS RealTime-Glo MT Cell Viability Assay in HEK293 cells - 0 hour (AID 1224880). Note: nearly all actives have a fitted effect of over 45% in size. Note: potency is the fitted concentration of half-maximal effect. Summed up: (§1)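 Viable HEK293 cells reduce a cell-permeant prosubstrate; the product diffuses out and is consumed by NanoLuc in the medium to give light. Compounds went in after a 5 h incubation and plates were read over the treatment course.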
For orientation: qHTS replaces the single test concentration by a dilution series.

Assay [2] in a line: A CellTox Green Cytotoxicity Assay to monitor cytotoxicity in HEK293 cells - 32 hour (AID 1224881). Note: nearly all actives have a fitted effect of over 40% in size. Note: potency is the fitted concentration of half-maximal effect. The method, boiled down:
(§2)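 Fluorescence intensity, read at 0, 8, 16, 24, 32 and 40 h of compound treatment, reflected dye binding to DNA of dead HEK293 cells; compounds (23 nL, DMSO) were added 5 h after plating cells with reagent.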

Assay [3] in a line: A CellTox Green Cytotoxicity Assay to monitor cytotoxicity in HepG2 cells - 0 hour (AID 1224882). Note: nearly all actives have a fitted effect of over 35% in size. Note: potency is the fitted concentration of half-maximal effect. Summed up:
(§3)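 Using 1536-well format, dye-containing HepG2 suspension was seeded, allowed 5 h at 37 C/5% CO2, dosed by pintool with compounds, positive and negative controls, and imaged for fluorescence across 40 h.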

Assay [4] can be described thus: A CellTox Green Cytotoxicity Assay to monitor cytotoxicity in HepG2 cells - 32 hour (AID 1224883). Note: nearly all actives have a fitted effect of over 50% in size. Note: potency is the fitted concentration of half-maximal effect. Summed up: as §3
Assay [5] is described as follows: A CellTox Green Cytotoxicity Assay to monitor cytotoxicity in HEK293 cells - 8 hour (AID 1224884). Note: nearly all actives have a fitted effect of over 35% in size. Note: potency is the fitted concentration of half-maximal effect. The method, boiled down:
as §2

Assay [6] in a line: qHTS RealTime-Glo MT Cell Viability Assay in HepG2 cells - 16 hour (AID 1224885). Note: nearly all actives have a fitted effect of over 50% in size. Note: potency is the fitted concentration of half-maximal effect. Summed up:
(§4)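 Cells + NanoLuc/prosubstrate dispensed (600 cells/well) → 5 h at 37 C/5% CO2 → compounds in DMSO transferred → 40 h incubation at 37 C, luminescence read at 0, 8, 16, 24, 32, 40 h.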

A short description of assay [7]: qHTS RealTime-Glo MT Cell Viability Assay in HEK293 cells - 24 hour (AID 1224886). Note: nearly all actives have a fitted effect of over 50% in size. Note: potency is the fitted concentration of half-maximal effect. The method, boiled down:
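Tox21 10K qHTS, HEK293, 600 cells/well, RealTime-Glo reagent co-dispensed with cells; 5 h preincubation, compound by pintool, 37 C, luminescence at 0–40 h.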

Assay [8] can be described thus: qHTS RealTime-Glo MT Cell Viability Assay in HEK293 cells - 8 hour (AID 1224887). Note: nearly all actives have a fitted effect of over 50% in size. Note: potency is the fitted concentration of half-maximal effect. The method, boiled down: as §1
Assay [9] can be described thus: A CellTox Green Cytotoxicity Assay to monitor cytotoxicity in HEK293 cells - 16 hour (AID 1224888). Note: nearly all actives have a fitted effect of over 35% in size. The method, boiled down: as §2
The nature of assay [10]: qHTS RealTime-Glo MT Cell Viability Assay in HepG2 cells - 0 hour (AID 1224889). Note: nearly all actives have a fitted effect of over 50% in size. Note: potency is the fitted concentration of half-maximal effect. Summed up:
as §4

“And” between values parts separate entries of the source, which are not always exact repeats. Identical values can stand only once. Results filed as inconclusive are left out. More than one record can exist for a structure, and the calls need not agree. The source made the active and inactive calls. Calls come from the whole dose curve; as a rule, active = well fitted curve in the direction sought with a large enough effect in the repeat runs; inconclusive = weak or mixed curves; inactive = no such curve, though single readings can be large; an effect the other way counts as inactive or inconclusive.

`CC(=O)c1ccc(S(=O)(=O)NC(=O)NC2CCCCC2)cc1`: the Potency entry in assay [1], in assay [2], in assay [3], in [4], in [5] and in [6] was “inactive” in each case. Besides, the Potency result in [7], in assay [8], in assay [9] and in assay [10] was “inactive” each time.

As for `C=CC(=O)NC(C)(C)CS(=O)(=O)O`, the Potency entry in assay [1], in [6], in assay [7], in assay [8] and in assay [10] was “inactive” each time. In addition, the Potency entry in assay [2] was “inactive and 43.6 µM (active)”; in [3], “inactive and 27.5 µM (active)”; in assay [4], “inactive and 24.5 µM (active)”; in assay [5], “inactive and 43.6 µM (active)”.

For the molecule `CCCCCCCCOc1ccc(C(=O)c2ccccc2)c(O)c1`, the Potency entry in assay [1], in assay [2], in assay [3], in assay [4], in assay [5] and in assay [6] was “inactive” each time. Besides, the Potency entry in [7], in assay [8], in assay [9] and in assay [10] was “inactive” throughout.

For `O=C1CCCCCN1`, the Potency result in assay [1], in [2], in [3], in assay [4], in [5] and in assay [6] was “inactive” each time. The Potency entry in assay [7], in assay [8], in [9] and in assay [10] was “inactive” in each case.

Take `Nc1cccc(N)c1`: the Potency entry in assay [1], in assay [2], in assay [3], in assay [4], in assay [5] and in assay [6] was “inactive” in each case. The Potency entry in [7], in assay [8], in [9] and in [10] was “inactive” each time.

For `CCCCCCCC(=O)OCC(O)CO` (configuration not stated), the Potency result in assay [1], in assay [2], in assay [4], in [5], in assay [6] and in [7] was “inactive” each time. Further, the Potency result in assay [8], in assay [9] and in [10] was “inactive” in each case. In addition, in assay [3], the Potency entry was “inactive and 26.8 µM (active)”.

Take `CN(C)C=O`: the Potency entry in assay [1], in assay [2], in assay [3], in assay [4], in assay [5] and in assay [6] was “inactive” in each case. Moreover, the Potency result in assay [7], in [8], in assay [9] and in assay [10] was “inactive” throughout.

Turning to `OCCCc1ccccc1`, the Potency result in assay [1], in [2], in assay [3], in assay [4], in assay [5] and in assay [6] was “inactive” each time. Moreover, the Potency entry in [7], in [8], in assay [9] and in [10] was “inactive” each time.

`C=C(C)C(N)=O`: the Potency result in assay [1], in [2], in assay [3], in [4], in assay [5] and in assay [6] was “inactive” each time. Also, the Potency result in [7], in assay [8], in [9] and in [10] was “inactive” in each case.

With `COc1ccc(C(=O)c2ccccc2)c(O)c1`, the Potency entry in [1], in [2], in assay [3], in assay [4], in assay [5] and in assay [6] was “inactive” in each case. Further, the Potency entry in assay [8], in assay [9] and in assay [10] was “inactive” each time. Moreover, in assay [7], the Potency entry is “inactive and 12.3 µM (active)”.

Take `C[C@]12C[C@H](O)[C@H]3[C@@H](CCC4=CC(=O)CC[C@@]43C)[C@@H]1CC[C@@H]2C(=O)CO`: the Potency in [1] is 13.8 µM (active); in [10], 9.79 µM (active) and 3.47 µM (active) and 9.52 µM (active). Also, the Potency entry in [2], in [3], in assay [4], in assay [5], in [6] and in [7] was “inactive” throughout. Moreover, in assay [9], the Potency result was “inactive”.

For the molecule `CO[C@H]1C=CO[C@@]2(C)Oc3c(C)c(O)c4c(O)c(c(/C=N/N5CCN(C)CC5)c(O)c4c3C2=O)NC(=O)/C(C)=C\C=C[C@H](C)[C@H](O)[C@@H](C)[C@@H](O)[C@@H](C)[C@H](OC(C)=O)[C@@H]1C`, the Potency result in assay [1], in [2], in assay [3], in [4], in assay [5] and in assay [9] was “inactive” in each case. For the same molecule, in assay [10], the Potency result was “inactive”. Further, the Potency in assay [6] was 12.4 µM (active); in assay [7] it was 12.4 µM (active) and 4.42 µM (active) and 21.3 µM (active); in assay [8] it was 2.77 µM (active) and 988 nM (active) and 10.7 µM (active).

On to `COC1=CC(=O)C[C@@H](C)[C@]12Oc1c(Cl)c(OC)cc(OC)c1C2=O`, for which the Potency entry in assay [1], in assay [2], in assay [3], in assay [6], in [7] and in assay [8] was “inactive” each time. Also, the Potency entry in assay [9] and in assay [10] was “inactive” each time. The Potency in assay [4] is 34.4 µM (active); in assay [5], 24.3 µM (active) and inactive.

In the case of `Cc1cccc(C)c1O`, the Potency result in assay [1], in assay [2], in assay [3], in [4], in [5] and in assay [6] was “inactive” in each case. Besides, the Potency entry in assay [7], in [8], in assay [9] and in [10] was “inactive” each time.

Consider `C[C@]12CC[C@@H]3c4ccc(O)cc4CC[C@H]3[C@@H]1CCC2=O`, for which the Potency result in assay [1], in [3], in assay [4], in assay [5], in [6] and in assay [7] was “inactive” in each case. Besides, the Potency entry in [8], in assay [9] and in assay [10] was “inactive” each time. For the same molecule, the Potency in [2] was 49 µM (active) and inactive.

Take `CCCCC/C(C=O)=C\c1ccccc1`: the Potency entry in [1], in assay [2], in assay [3], in [4], in assay [5] and in [6] was “inactive” throughout. Also, the Potency result in [7], in assay [8], in [9] and in assay [10] was “inactive” throughout.

Consider `NC(N)=NC(N)=NCCc1ccccc1`, for which the Potency result in [1], in assay [2], in assay [3], in [4], in assay [5] and in assay [6] was “inactive” throughout. In addition, the Potency entry in [7], in assay [8], in [9] and in assay [10] was “inactive” each time.

Take `CC(C)(C)CC(C)(C)c1ccc(O)c(-n2nc3ccccc3n2)c1`: the Potency entry in [1], in [2], in assay [3], in [4], in assay [5] and in assay [6] was “inactive” throughout. Further, the Potency entry in [8], in assay [9] and in [10] was “inactive” each time. Further, in assay [7], the Potency was 49.7 µM (active) and inactive.

For `O=c1cc[nH]c(=O)[nH]1`, the Potency result in assay [1], in assay [2], in [3], in assay [4], in assay [5] and in assay [6] was “inactive” each time. Also, the Potency entry in assay [7], in [8], in assay [9] and in [10] was “inactive” in each case.

As to `Cc1cccc(Nc2cc(Cl)nc(SCC(=O)O)n2)c1C`, the Potency result in assay [1], in assay [2], in assay [3], in assay [4], in assay [5] and in assay [6] was “inactive” each time. Moreover, the Potency entry in assay [7], in [9] and in assay [10] was “inactive” in each case.
